# Source: PubChem (The Scripps Research Institute Molecular Screening Center)
# Hits are enriched below; roughly 4.1% of the tested compounds scored in any of these assays.
# DAX1 inh-1: blocks DAX1 repression of SF-1 activated StAR promoter. HEK293T StAR-luciferase reporter, SF-1/DAX-1 repression relief. inhibition, % at 6.8 µM. hit rate 1.1% among 370,000. AID 652010;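 active = inhibition above the mean over all tested compounds plus 3 SD, cut at about 3.6% in these data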;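 note: 0% = DAX-1 cells with DMSO and 100% = cells lacking DAX-1 with DMSO; higher inhibition means more luminescence from relief of DAX-1 repression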
# DAX1 inh-2: NR0B1 (DAX1) inhibition; P51843; HEK293 Gal4-DAX1 luciferase reporter, luminescence; inhibition, % at 6.75 µM; hit rate 0.99% among 340,000;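 active = inhibition above the mean over all tested compounds plus 3 SD, cut at about 4.2% in these data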;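 note: 0% = DAX1-transfected cells with DMSO and 100% = empty-vector control cells with DMSO; inhibition shows as a rise in luminescence from relieved DAX1 repression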
# Target sequence (P51843 207-470 limits assumed): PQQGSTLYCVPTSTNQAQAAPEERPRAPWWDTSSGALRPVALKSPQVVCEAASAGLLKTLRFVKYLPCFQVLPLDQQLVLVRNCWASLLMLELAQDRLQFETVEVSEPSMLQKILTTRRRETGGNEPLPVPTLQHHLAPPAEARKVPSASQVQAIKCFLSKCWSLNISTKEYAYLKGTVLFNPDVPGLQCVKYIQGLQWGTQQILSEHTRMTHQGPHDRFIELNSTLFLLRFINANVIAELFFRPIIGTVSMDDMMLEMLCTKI
# hgDAF12 agonist: hgDAF-12 agonism, primary luciferase screen. HEK293 GAL4-hgDAF12 UAS-luciferase reporter, agonist luminescence; normalized to butyrate control. activation, % at 6.8 µM. hit rate 1.8% among 370,000. AID 687014;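 active = activation above a cutoff set at the mean of all screened compounds plus 3 SD, cut at about 10% in these data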;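 note: 0% = DMSO wells and 100% = sodium butyrate wells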
# hcDAF-12 act: activates DAF-12 receptor from parasite H. contortus; HEK293 hcDAF-12 lit1-tk-luc reporter, luminescence; 0% DMSO, 100% Δ7-dafachronic acid; activation, % at 6.8 µM; hit rate 1.4% among 370,000; AID 652067;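 active = activation above the mean of all tested compounds plus 3 SD, cut at about 5.5% in these data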;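 note: 100% = response to 3 µM Δ7-dafachronic acid high control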
# ssDAF-12 act: activates DAF-12 receptor from parasite S. stercoralis; HEK293 ssDAF-12/GRIP1 lit1-tk-luc reporter, luminescence; % of 3 µM dafachronic acid response; activation, % at 6.8 µM; hit rate 1% among 370,000; AID 652126;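 active = activation above the mean over all tested compounds plus 3 SD, cut at about 0.9% in these data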;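 note: 0% = DMSO-only wells and 100% = 3 µM delta7-dafachronic acid wells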
# An asterisk follows results filed as active; nt = not tested or not shown.
SMILES,DAX1 inh-1,DAX1 inh-2,hgDAF12 agonist,hcDAF-12 act,ssDAF-12 act
CCCC(=O)N1CCC(NS(=O)(=O)c2ccc3c(c2)CCN3C(C)=O)CC1,-1,nt,-1,-2,-2
Cn1c(SCc2ccc(C#N)cc2Cl)nc2ccccc21,4,4.3*,12*,4,0
S=C(N/N=C/c1ccc(Br)cc1)N1CCCCC1,2,6.7*,10,3,1.2*
CC(C)C[C@H]1COc2cccc(F)c2S(=O)(=O)N1Cc1cn(CCC2OCCO2)nn1,1,nt,-2,-3,-2
CCOc1ccc(-c2cc(C(=O)OC)c3n(c2=O)CCC3)cc1,-1,nt,0,0,-1
COc1c(Cl)cc(-c2noc(C)c2C(=O)NCc2ccc3c(c2)OCO3)cc1Cl,-1,4.3*,1,-1,-1
N#CCCN(Cc1cccnc1)C(=S)Nc1ccccc1Cl,0,-1,-2,1,-1
Cc1c(C=Nc2ccc(S(=O)(=O)N(C)C)cc2)c(O)[nH]c(=O)c1C#N,0,-1,-1,-1,-2
O=C(c1ccccc1F)N1CCN(c2ccc([N+](=O)[O-])c(N3CCOCC3)c2)CC1,-1,5.8*,3,0,-1
COc1cc2c(cc1CNC[C@H]1O[C@@H](n3cc(C)c(=O)[nH]c3=O)C[C@@H]1O)OCO2,0,5.0*,1,1,-1
Cc1cccc(C)c1-n1nnnc1C(c1ccnc2ccccc12)N(CCN(C)C)Cc1ccccc1 (stereo unspecified),-1,nt,-2,-1,0
Cc1ccc(NC(=O)c2c(O)c3ccccc3n(C)c2=O)nc1,0,1,5,6.0*,0
Cn1cccc1C(=O)Nc1nc(-c2ccccn2)cs1,0,-1,6,1,0
COc1ccccc1Nc1nc(-c2cccc([N+](=O)[O-])c2)cs1,0,1,1,0,0
CCc1cccc2c1NC(=O)C2(O)CC(=O)c1cccs1 (stereo unspecified),0,1,1,0,-1
Cc1cc(=O)[nH]c(N/N=C/c2ccc(F)cc2)n1,0,1,0,-1,1.3*
COc1cccc(/C=C2\CC3(OC(=O)c4ccco4)CCCN2C3)c1 (stereo unspecified),-1,nt,-2,-2,-1
Cc1cnc(C(=O)Nc2ccc(F)cc2)cn1,2,2,8,1,-1
Cc1ccc(C2=CC(c3cccs3)n3nnnc3N2)cc1 (stereo unspecified),0,1,2,4,1.0*
N#CCCN(Cc1cccnc1)C(=S)NC(=O)c1ccccc1,-1,4.6*,1,2,-1
Cc1csc(NC(=O)c2cc(-c3ccco3)nc3ccccc23)n1,-1,-1,1,4,8.8*
COc1cc2cc3c(N)c(C(=O)NCc4ccco4)sc3nc2cc1OC,nt,0,nt,nt,nt
FC(F)(F)c1cc(Cc2nc3ccccc3n2C(CCc2ccccc2)c2nc3ccccc3[nH]2)cc(C(F)(F)F)c1 (stereo unspecified),3.9*,nt,6,0,-2
CC(=O)/C=C1/C(=O)Nc2ccccc21,0,0,2,6.0*,0
COc1ccc(NC(=O)CN2CCN(c3ccccc3)CC2)cc1,-1,0,12*,0,-1
SMILES,DAX1 inh-1,DAX1 inh-2,hgDAF12 agonist,hcDAF-12 act,ssDAF-12 act
O=C(CC(c1ccc(F)cc1)c1ccco1)Nc1nccs1 (stereo unspecified),-1,-1,-1,-1,2.1*
C[C@H](CO)N1C[C@H](C)[C@H](CN(C)C(=O)Nc2ccc(F)cc2)Oc2ncc(Br)cc2C1=O,-1,nt,-2,0,0
N#Cc1cnc(Nc2nc3ccccc3o2)nc1-c1ccccc1,-1,-1,-1,0,-1
CN=c1scc(-c2ccc(F)cc2)n1/N=C/c1ccc(O)c(O)c1,1,-1,0,6.3*,-1
COc1ccccc1NC(=O)N1CCCC(C(=O)Nc2cccc(C)c2C)C1 (stereo unspecified),0,7.5*,0,0,-1
COc1cccc(C2CC(c3ccc(C)cc3)n3nc(N)nc3N2)c1 (stereo unspecified),0,2,-1,-3,-2
NC(=S)N=Nc1ccc(O)cc1,-1,4,1,0,0
O=[N+]([O-])c1ccc(/C=N/N2CCCCC2)cc1,1,4.4*,6,4,0
